Values without a mark were called inactive. Records with an inconclusive call do not appear. Entries that show only a call come without a potency. The source made the active and inactive calls. Unless noted, the call rests on the fitted dose curve.
Columns and labels:
[1] = Nuclear factor erythroid 2-related factor 2/antioxidant responsive element (Nrf2/ARE) small molecule agonists: qHTS cell viability counter screen in human keratinocytes (AID 1919968; active means well fitted curve in the direction sought with a large enough effect in the repeat runs; an effect the other way counts as inactive or inconclusive; further: nearly all actives have a fitted effect of over 55% in size; further: potency means the concentration at half of the fitted maximal effect)
Method in brief: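 Cells of the KeratinoSens line were plated at 1,500 per well and left for 5 h before compound transfer from DMSO stocks. After a 23 h incubation (37 C, 5% CO2), CellTiter-Fluor was added. Signal was taken as fluorescence intensity 1 h later.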

[2] = Nuclear factor erythroid 2-related factor 2/antioxidant responsive element (Nrf2/ARE) small molecule agonists: luciferase reporter gene qHTS assay in human keratinocytes (AID 1919969); further: nearly all actives have a fitted effect of over 35% in size
[3] = target: Gonadotropin-releasing hormone receptor (Homo sapiens) (UniProt P30968); experiment: Human gonadotropin-releasing hormone receptor (GnRHR) small molecule agonists, calcium flux assay in GnRHR-HEK293 cells (AID 1920063); further: nearly all actives have a fitted effect of over 35% in size
Method in brief: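 Compounds dissolved in DMSO are pin-transferred onto dye-loaded GnRHR-HEK293 cells, which were seeded 18 h before at 37 C/5% CO2. Calcium signal is read as fluorescence intensity at 1 s intervals for 3 min.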

[4] = target: KiSS-1 receptor (Homo sapiens) (UniProt Q969F8); experiment: Human kisspeptin (KISS1R) small molecule agonists, calcium flux assay in KISS1R-HEK293 cells (AID 1920064; active means well fitted curve in the direction sought with a large enough effect in the repeat runs; an effect the other way counts as inactive or inconclusive)
Method in brief: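 Cell line: HEK293, stable human KISS1R. Dye loading 1 h at 37 C after 18 h culture. Read: kinetic fluorescence, 480/540 nm, 3 min at 1 s intervals.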

[5] = G protein-coupled receptor (GPCR) small molecule agonists, calcium flux assay: HEK293 wild type cell line counter screen (AID 1920065)
Method in brief: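 Tox21 10K compounds, 15 concentrations each in triplicate, pin-transferred in DMSO onto dye-loaded cells; kinetic read at 480/540 nm for 3 min, 1 s intervals.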

[6] = p53 small molecule agonists, cell-based qHTS assay with human liver microsomes (AID 1963577);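 further: p53 response element beta-lactamase reporter cells with liver microsomes plus NADPH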
Method in brief: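 Metabolically competent format: test substances, human liver microsomes and NADPH (both 0.5 mg/mL final) incubated with p53RE-bla cells 16 h at 37 C. Beta-lactamase reporter signal then quantified by fluorescence.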

[7] = p53 small molecule agonists, cell-based qHTS assay with rat liver microsomes (AID 1963578)
Method in brief: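 Each plate received p53RE-bla cells, then compound, then rat liver microsomes and NADPH (both 0.5 mg/mL final). Plates were held 16 h at 37 C, and beta-lactamase activity was detected with LiveBLAzer over 2 h.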

[8] = p53 small molecule agonists, cell-based qHTS assay with human liver microsomes: qHTS cell viability counter screen (AID 1963579); further: nearly all actives have a fitted effect of over 45% in size; further: potency means the concentration at half of the fitted maximal effect
Method in brief: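 Tox21 library compounds, delivered from DMSO stocks, were tested on p53RE-bla cells together with 0.5 mg/mL human liver microsomes and 0.5 mg/mL NADPH (final) over 16 h at 37 C; CellTiter-Glo luminescence served as the cytotoxicity measure.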

[9] = p53 small molecule agonists, cell-based qHTS assay with rat liver microsomes: qHTS cell viability counter screen (AID 1963580); further: nearly all actives have a fitted effect of over 45% in size
Method in brief: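 Cytotoxicity counter screen: intracellular ATP read by CellTiter-Glo luminescence in the p53 reporter wells. HCT-116 p53RE-bla cells were treated for 16 h at 37 C alongside rat liver microsomes and NADPH, each 0.5 mg/mL final.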

[10] = p53 small molecule agonists, cell-based qHTS assay (AID 1963582; active means well fitted activation curve with a large enough effect in the signal ratio in the repeat runs, not every such curve was filed as active; the % refers to the signal ratio)
Method in brief: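 16 h compound exposure (37 C) of p53 response element–bla cells, preceded by 5 h recovery at 37 C/5% CO2; read-out via LiveBLAzer B/G FRET substrate, 2 h RT, fluorescence intensity.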

[11] = target: 5-hydroxytryptamine receptor 2A (Homo sapiens) (UniProt P28223); experiment: 5-hydroxytryptamine receptor 2A (HTR2A) small molecule antagonists, cell-based qHTS assay (AID 1963586); further: nearly all actives have a fitted effect of over 45% in size
Method in brief: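 CHO cells stably expressing human HTR2A were plated for 18 h at 37 C, then loaded with calcium dye for 1 h. Compounds were preincubated 5 min at room temperature before DOI (4 nM solution) was added. Kinetic fluorescence was read for 3 min.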

[12] = target: Muscarinic acetylcholine receptor M1 (Homo sapiens) (UniProt P11229); experiment: Cholinergic receptor muscarinic 1 (CHRM1) small molecule agonists, cell-based qHTS assay (AID 1963589); further: nearly all actives have a fitted effect of over 35% in size
Method in brief: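 Homogeneous fluorescence calcium flux, agonist mode. Human M1-expressing CHO cells; compound dosed at 15 concentrations, three independent runs; signal sampled every 1 sec.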

[13] = cAMP Responsive Elements (CRE) small molecule agonists, cell-based qHTS assay (AID 1963590)
Method in brief: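 HEK 293T cells stably bearing CRE-bla were plated at 2,000 cells per well and rested 18 h. Compounds, positive controls or DMSO were added for 3 h at 37 C. LiveBLAzer B/G substrate was then loaded for 2 h at room temperature.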

[14] = cAMP Responsive Elements (CRE) small molecule antagonists, cell-based qHTS assay (AID 1963591; active means well fitted inhibition curve with a large enough effect in the signal ratio in the repeat runs, not every such curve was filed as active; the % refers to the signal ratio)
Method in brief: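 First, CRE-bla HEK293T cells settled 18 h at 37 C. Next, compound and 0.25 uM final NKH477 were applied for 3 h. Last, LiveBLAzer B/G substrate was loaded for 2 h at room temperature.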

[15] = target: Beta-2 adrenergic receptor (Homo sapiens) (UniProt P07550); experiment: Adrenergic beta2 receptor (ADRB2) small molecule antagonists, cell-based qHTS assay (AID 1963592); further: series mostly up to about 92 µM; nearly all actives have a fitted effect of over 50% in size
Method in brief: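 Assay format: CHO-ADRB2 cells, 18-20hr seeding at 37C/5% CO2, then compound plus 1nM isoproterenol agonist mix for 0.5hr RT. Homogeneous time-resolved fluorescence cAMP detection after 1hr, expressed as 665/615 nm ratio.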

[16] = target: Beta-2 adrenergic receptor (Homo sapiens) (UniProt P07550); experiment: Adrenergic beta2 receptor (ADRB2) small molecule agonists, cell-based qHTS assay (AID 1963593);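 further: CHO cells stably overexpressing human ADRB2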
Method in brief: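 CHO cells stably over-expressing ADRB2 were plated overnight at 37C, then dosed with compounds plus a stimulation mix containing 100uM IBMX and 25uM Ro-20-1724 for 0.5hr at room temperature. cAMP was measured by HTRF competition, 1hr.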

[17] = target: D(2) dopamine receptor (Homo sapiens) (UniProt P14416); experiment: Dopamine D2 receptor (DRD2) small molecule agonists, cell-based qHTS assay (AID 1963594); further: nearly all actives have a fitted effect of over 35% in size
Method in brief: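 cAMP accumulation in DRD2-HEK293 cells measured by HTRF after 1 h detection; compounds added 10 min before NKH477 (200nM […]) forskolin-analogue stimulation, 30 min at room temperature, with Ro20-1724 present at 0.1 mM final.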

[18] = target: D(2) dopamine receptor (Homo sapiens) (UniProt P14416); experiment: Dopamine D2 receptor (DRD2) small molecule antagonists, cell-based qHTS assay (AID 1963595; active means well fitted inhibition curve with a large enough effect in the signal ratio in the repeat runs, with a control signal flat; the % refers to the signal ratio; further: potency means the concentration at half of the fitted maximal effect)
Method in brief: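 HEK293 cells stably expressing DRD2 were preincubated with 0.1 mM Ro20-1724, then with compound for 10 min at room temperature. Cells were stimulated with 200 nM NKH477 plus 12 nM quinpirole for 30 min, and cAMP was read by HTRF.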

[19] = target: 5-hydroxytryptamine receptor 2A (Homo sapiens) (UniProt P28223); experiment: 5-hydroxytryptamine receptor 2A (HTR2A) small molecule agonists, cell-based qHTS assay (AID 1963587); further: nearly all actives have a fitted effect of over 30% in size; further: potency means the concentration at half of the fitted maximal effect
Method in brief: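 Kinetic calcium-flux fluorescence (2 min, 1 sec intervals) after compound addition in agonist mode. HTR2A-CHO cells were cultured 18 h, then dye-loaded 1 h at 37 C.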

[20] = target: Muscarinic acetylcholine receptor M1 (Homo sapiens) (UniProt P11229); experiment: Cholinergic receptor muscarinic 1 (CHRM1) small molecule antagonists, cell-based qHTS assay (AID 1963588); further: nearly all actives have a fitted effect of over 40% in size
Method in brief: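 Compounds were tested at 15 concentrations in three independent runs. Dye-loaded CHRM1-CHO cells were exposed 5 min at room temperature before stimulation by acetylcholine added at 50nM. Intracellular calcium was read kinetically on FDSS for 3 min.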

Sequence of KiSS-1 receptor (Homo sapiens) (Q969F8 whole entry, looked up): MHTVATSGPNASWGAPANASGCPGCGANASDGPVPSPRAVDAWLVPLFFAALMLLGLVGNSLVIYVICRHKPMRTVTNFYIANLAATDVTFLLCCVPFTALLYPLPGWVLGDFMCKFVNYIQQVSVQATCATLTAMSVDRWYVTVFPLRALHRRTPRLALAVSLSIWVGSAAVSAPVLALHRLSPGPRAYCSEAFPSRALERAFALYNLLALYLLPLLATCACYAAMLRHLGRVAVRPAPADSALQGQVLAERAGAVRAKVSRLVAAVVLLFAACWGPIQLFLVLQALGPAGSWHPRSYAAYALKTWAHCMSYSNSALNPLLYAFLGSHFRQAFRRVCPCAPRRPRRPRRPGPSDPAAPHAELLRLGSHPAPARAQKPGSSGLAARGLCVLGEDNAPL
Sequence of Muscarinic acetylcholine receptor M1 (Homo sapiens) (P11229 whole entry, looked up): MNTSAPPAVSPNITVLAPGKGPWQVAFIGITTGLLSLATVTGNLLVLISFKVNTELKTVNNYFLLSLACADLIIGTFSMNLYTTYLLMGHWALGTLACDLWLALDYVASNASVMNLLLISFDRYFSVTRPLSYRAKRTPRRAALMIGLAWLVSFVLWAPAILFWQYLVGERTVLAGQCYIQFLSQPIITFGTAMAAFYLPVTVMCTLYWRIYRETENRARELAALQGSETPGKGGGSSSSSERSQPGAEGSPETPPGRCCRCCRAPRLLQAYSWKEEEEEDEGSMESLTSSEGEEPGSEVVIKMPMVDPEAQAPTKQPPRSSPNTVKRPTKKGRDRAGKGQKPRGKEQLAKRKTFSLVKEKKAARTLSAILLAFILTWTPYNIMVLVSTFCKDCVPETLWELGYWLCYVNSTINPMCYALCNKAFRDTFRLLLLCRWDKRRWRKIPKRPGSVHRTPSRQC
Sequence of Beta-2 adrenergic receptor (Homo sapiens) (P07550 whole entry, looked up): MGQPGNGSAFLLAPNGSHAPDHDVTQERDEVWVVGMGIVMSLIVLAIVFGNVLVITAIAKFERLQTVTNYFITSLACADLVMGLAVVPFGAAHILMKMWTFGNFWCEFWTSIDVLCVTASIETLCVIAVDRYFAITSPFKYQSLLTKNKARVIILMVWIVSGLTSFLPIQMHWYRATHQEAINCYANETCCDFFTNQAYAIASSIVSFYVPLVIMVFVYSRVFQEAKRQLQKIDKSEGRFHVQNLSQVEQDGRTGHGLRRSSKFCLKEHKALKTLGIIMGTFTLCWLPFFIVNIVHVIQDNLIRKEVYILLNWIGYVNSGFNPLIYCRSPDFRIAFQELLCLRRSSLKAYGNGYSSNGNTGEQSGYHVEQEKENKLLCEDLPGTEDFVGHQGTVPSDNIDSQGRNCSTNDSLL
Sequence of D(2) dopamine receptor (Homo sapiens) (P14416 whole entry, looked up): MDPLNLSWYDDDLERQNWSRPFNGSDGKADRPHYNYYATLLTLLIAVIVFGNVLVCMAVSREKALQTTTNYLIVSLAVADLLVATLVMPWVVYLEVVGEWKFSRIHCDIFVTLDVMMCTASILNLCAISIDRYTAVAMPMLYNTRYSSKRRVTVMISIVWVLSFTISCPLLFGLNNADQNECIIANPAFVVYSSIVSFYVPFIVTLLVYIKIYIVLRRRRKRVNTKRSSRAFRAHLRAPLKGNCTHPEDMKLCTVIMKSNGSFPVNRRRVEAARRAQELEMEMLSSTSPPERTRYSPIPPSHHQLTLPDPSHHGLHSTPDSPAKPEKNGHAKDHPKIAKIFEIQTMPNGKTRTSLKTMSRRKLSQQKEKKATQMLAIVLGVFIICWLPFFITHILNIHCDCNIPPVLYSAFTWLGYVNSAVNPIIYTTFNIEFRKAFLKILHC
Sequence of Gonadotropin-releasing hormone receptor (Homo sapiens) (P30968 whole entry, looked up): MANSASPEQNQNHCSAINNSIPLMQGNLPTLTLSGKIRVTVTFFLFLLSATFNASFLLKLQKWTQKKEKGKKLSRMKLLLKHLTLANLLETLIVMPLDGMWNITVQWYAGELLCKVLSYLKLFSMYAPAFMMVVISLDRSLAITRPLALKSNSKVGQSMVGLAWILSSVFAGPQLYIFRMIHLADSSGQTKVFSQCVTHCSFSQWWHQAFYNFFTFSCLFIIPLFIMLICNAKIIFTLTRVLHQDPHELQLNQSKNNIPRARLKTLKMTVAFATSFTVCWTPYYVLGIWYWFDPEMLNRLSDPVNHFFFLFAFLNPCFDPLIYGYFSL
Sequence of 5-hydroxytryptamine receptor 2A (Homo sapiens) (P28223 whole entry, looked up): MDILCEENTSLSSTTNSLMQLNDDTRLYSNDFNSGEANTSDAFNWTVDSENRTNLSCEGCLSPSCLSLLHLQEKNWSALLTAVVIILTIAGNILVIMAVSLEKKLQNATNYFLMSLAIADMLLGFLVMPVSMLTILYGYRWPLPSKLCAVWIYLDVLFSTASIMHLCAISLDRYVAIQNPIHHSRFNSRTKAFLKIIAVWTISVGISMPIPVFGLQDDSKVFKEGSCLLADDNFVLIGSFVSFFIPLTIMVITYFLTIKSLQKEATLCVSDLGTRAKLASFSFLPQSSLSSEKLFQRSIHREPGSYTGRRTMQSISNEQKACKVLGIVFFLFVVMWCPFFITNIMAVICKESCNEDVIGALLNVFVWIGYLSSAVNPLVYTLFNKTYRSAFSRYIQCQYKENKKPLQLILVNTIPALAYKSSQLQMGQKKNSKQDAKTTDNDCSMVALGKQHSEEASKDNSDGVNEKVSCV

Row | Structure (SMILES) | Potency [1] | Potency [2] | Potency [3] | outcome [4] | outcome [5] | Potency [6] | Potency [7] | Potency [8] | Potency [9] | Potency [10] | Potency [11] | Potency [12] | Potency [13] | Potency [14] | Potency [15] | Potency [16] | Potency [17] | Potency [18] | Potency [19] | Potency [20]
1 | CCO[Si](CC)(OCC)OCC | inactive | inactive | inactive | inactive | inactive | inactive | inactive | inactive | inactive | inactive | inactive | inactive | inactive | inactive | inactive | inactive | inactive | inactive |  | 
2 | C/C=C(\C)C(=O)OCCC(C)CCC=C(C)C (stereo not drawn) | inactive | inactive | inactive | inactive | inactive | inactive | inactive | inactive | inactive | inactive | inactive | inactive |  | inactive |  |  | inactive | inactive | inactive | 
3 | CC(=O)Oc1cc2c(s1)CCN(C(C(=O)C1CC1)c1ccccc1F)C2 (stereo not drawn) | inactive | inactive | inactive | inactive | inactive | inactive | inactive | inactive | inactive | inactive |  | inactive |  |  | inactive |  | inactive | inactive | inactive | inactive
4 | CC/C=C(\C)C=O | inactive | inactive | inactive | inactive | inactive | inactive | inactive | inactive | inactive | inactive | inactive | inactive | inactive | inactive | inactive |  | inactive | inactive | inactive | 
5 | CCCCCC[C@@H](O)C/C=C\CCCCCCCC(=O)OCC(O)CO (stereo partly drawn) | inactive | inactive | inactive | inactive | inactive | inactive | inactive | inactive | inactive | inactive | inactive | inactive |  |  | inactive |  | inactive |  | inactive | 
6 | CC1=C2[C@H](/C=C(\C)C(=O)O)CC[C@@H](C)[C@H]2CC1 | 44.9 µM (active) | inactive | inactive | inactive | inactive | inactive | inactive | 29.9 µM (active) | inactive | inactive | inactive | inactive |  |  | inactive |  | inactive | inactive |  | 
7 | CCc1cccc(CC)c1N(COC)C(=O)CS(=O)(=O)O | inactive | inactive | inactive | inactive | inactive | inactive | inactive | inactive | inactive | inactive | inactive | inactive | inactive | inactive | inactive |  | inactive | inactive |  | inactive
8 | CCCCCCCCCCOC(C)=O | inactive | inactive | inactive | inactive | inactive | inactive | inactive | inactive | inactive | inactive |  | inactive | inactive | inactive | inactive | inactive | inactive | inactive | inactive | inactive
9 | Oc1ccc(C2CNCCc3c2cc(O)c(O)c3Cl)cc1 (stereo not drawn) | inactive | inactive | inactive | inactive | inactive | inactive | inactive | inactive | inactive | inactive |  | inactive | inactive | inactive |  |  |  | inactive | 0.151 µM (active) | inactive
10 | O=C1c2ccccc2C(=O)C1c1ccccc1 | inactive | inactive | inactive | inactive | inactive | inactive | inactive | inactive | inactive | inactive |  |  | inactive | inactive | inactive | inactive | inactive | inactive |  | 
11 | CCc1cc(Cl)c(OC)c(C(=O)NC[C@@H]2CCCN2CC)c1O | inactive | inactive | inactive | inactive | inactive | inactive | inactive | inactive | inactive | inactive |  | inactive | inactive | inactive |  |  | inactive | 0.0033 µM (active) |  | inactive
12 | CCOC(=O)c1ccccc1O | inactive | inactive | inactive | inactive | inactive | inactive | inactive | inactive | inactive | inactive | inactive | inactive | inactive | inactive | inactive | inactive | inactive | inactive |  | inactive
13 | CCOC(=O)CC(CC(=O)OCC)(OC(C)=O)C(=O)OCC | inactive | inactive | inactive | inactive | inactive | inactive | inactive | inactive | inactive | inactive | inactive | inactive | inactive | inactive | inactive |  | inactive | inactive | inactive | 
14 | O=c1[nH]cccc1O | inactive | inactive | inactive | inactive | inactive | inactive | inactive | inactive | inactive | inactive | inactive | inactive | inactive | inactive | inactive |  |  | inactive |  | 
15 | Cc1ccc(Cl)c(OCC(O)CNC(C)(C)C)c1 (stereo not drawn) | inactive | inactive | inactive | inactive | inactive | inactive | inactive | inactive | inactive | inactive |  | inactive | inactive | inactive |  |  | inactive | inactive | inactive | inactive
16 | N[C@@H](Cc1cc(I)c(O)c(I)c1)C(=O)O | inactive | inactive | inactive | inactive | inactive | inactive | inactive | inactive | inactive | inactive | inactive | inactive | inactive | inactive | inactive |  |  | inactive |  | inactive
17 | CN1CCN(C2=Nc3ccccc3Oc3ccc(Cl)cc32)CC1 | inactive | inactive | inactive | inactive | inactive | inactive | inactive | inactive | inactive | inactive |  | inactive |  |  |  |  | inactive |  | inactive | 

— PubChem BioAssay (Tox21)
